ChEMBL document CHEMBL3988442, “University of Dundee, Small-Polar-MMV Screening Library” (2021)
For part of these data: Entries with a potency or affinity are not part of this list.

How the values were obtained:
Design in all cases: scale not given: direction of the effect not stated beside the values
[1] = target: Protein translocase subunit SecA (Escherichia coli (strain K12)) (UniProt P10408); experiment: Assay to Identify E. coli SecA ATPase Inhibitors; assay type: functional; conditions: 30 µM
[2] = target: T1, Ubiquitin-activating enzyme e1, putative (Leishmania donovani (strain BPK282A1)) (UniProt E9BSI1); experiment: Leishmania donovani Ubiquitin Activating Enzyme (LdE1); assay type: functional; conditions: 30 µM
T1 sequence (whole entry): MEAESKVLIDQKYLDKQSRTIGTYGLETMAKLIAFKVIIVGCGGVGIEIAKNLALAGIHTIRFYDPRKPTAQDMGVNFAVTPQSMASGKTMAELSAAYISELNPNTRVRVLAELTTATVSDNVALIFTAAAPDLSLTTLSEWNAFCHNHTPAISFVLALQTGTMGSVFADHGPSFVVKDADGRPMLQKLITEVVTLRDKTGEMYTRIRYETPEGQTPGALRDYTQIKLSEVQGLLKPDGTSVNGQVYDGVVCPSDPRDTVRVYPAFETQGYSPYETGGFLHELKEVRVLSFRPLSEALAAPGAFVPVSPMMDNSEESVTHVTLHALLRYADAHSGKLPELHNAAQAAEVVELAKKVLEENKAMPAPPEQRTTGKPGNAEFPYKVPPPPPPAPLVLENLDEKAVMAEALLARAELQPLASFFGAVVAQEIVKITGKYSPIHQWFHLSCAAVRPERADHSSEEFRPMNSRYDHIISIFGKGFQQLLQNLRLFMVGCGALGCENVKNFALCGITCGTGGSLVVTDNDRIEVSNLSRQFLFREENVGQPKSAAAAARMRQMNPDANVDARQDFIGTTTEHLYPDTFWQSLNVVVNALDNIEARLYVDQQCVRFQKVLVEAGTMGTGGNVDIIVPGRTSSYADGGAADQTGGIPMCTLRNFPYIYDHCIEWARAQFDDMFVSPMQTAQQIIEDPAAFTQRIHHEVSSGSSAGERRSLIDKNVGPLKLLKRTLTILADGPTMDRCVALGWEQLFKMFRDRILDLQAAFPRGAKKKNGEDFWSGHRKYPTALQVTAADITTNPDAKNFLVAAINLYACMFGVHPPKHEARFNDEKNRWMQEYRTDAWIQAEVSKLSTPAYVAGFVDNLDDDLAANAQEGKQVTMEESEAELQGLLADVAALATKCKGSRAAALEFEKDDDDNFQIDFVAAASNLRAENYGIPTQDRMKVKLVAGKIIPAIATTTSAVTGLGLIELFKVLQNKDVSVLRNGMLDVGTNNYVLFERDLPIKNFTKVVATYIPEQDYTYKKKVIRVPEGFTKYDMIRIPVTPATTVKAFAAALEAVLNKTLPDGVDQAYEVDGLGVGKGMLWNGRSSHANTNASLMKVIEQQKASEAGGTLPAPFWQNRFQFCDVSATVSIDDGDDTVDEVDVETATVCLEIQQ

[3] = target: Sialic acid-binding Ig-like lectin 9 (Homo sapiens) (UniProt Q9Y336); experiment: Hs-Siglec9 ALPHAscreen SOP 20170721; conditions: 10 µM
[4] = system: Trypanosoma cruzi; experiment: Trypanosoma cruzi phosphomannomutase and mannose-1-phosphate guanylyltransferase assay; assay type: functional; conditions: 10 µM
[5] = target: T2, Arginase-2, mitochondrial (Homo sapiens) (UniProt P78540); experiment: in vitro enzyme assay to detect the production of urea directly proportional to the activity of Arginase II; assay type: functional; conditions: 33.3 µM; also: in the data most compounds retested in dose-response had high values
T2 sequence (whole entry): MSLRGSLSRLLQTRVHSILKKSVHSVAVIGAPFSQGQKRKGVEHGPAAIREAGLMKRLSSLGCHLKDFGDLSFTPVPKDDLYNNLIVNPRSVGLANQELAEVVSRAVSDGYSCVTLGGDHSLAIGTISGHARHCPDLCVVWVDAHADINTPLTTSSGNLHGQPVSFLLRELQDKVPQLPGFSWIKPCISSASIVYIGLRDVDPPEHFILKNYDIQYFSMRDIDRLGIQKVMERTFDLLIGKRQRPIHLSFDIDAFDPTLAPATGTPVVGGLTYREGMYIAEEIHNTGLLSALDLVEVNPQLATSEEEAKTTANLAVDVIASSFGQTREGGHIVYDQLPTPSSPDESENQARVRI

[6] = target: T3, Proteasome subunit beta (Trypanosoma cruzi) (UniProt O96673); experiment: Trypanosoma cruzi proteasome chymotrypsin-like activity (TcProtChymo) assay.; also: in the data most compounds retested in dose-response had high values; assay type: functional; conditions: 9.37 µM
T3 sequence (whole entry): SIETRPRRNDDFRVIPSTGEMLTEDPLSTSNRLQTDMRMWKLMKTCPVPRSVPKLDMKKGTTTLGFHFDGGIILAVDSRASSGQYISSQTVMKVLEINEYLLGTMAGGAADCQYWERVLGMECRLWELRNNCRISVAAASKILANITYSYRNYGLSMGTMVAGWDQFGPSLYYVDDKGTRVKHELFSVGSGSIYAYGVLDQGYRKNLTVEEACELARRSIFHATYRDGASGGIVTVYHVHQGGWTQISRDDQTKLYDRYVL

[7] = organism: Homo sapiens; experiment: To identify inhibition of the IFN signalling (Jak-Stat) pathway via expression of an eGFP reporter gene under the control of an IFN-stimulated response element (ISRE) containing MxA promoter.; assay type: functional; conditions: 30 µM
[8] = target: T4, Tyrosyl-tRNA synthetase, putative (Trypanosoma cruzi (strain CL Brener)) (UniProt Q4DSP6); experiment: Trypanosoma cruzi tyrosyl tRNA synthetase (TcYRS) _High Tyrosine SOP; assay type: functional; conditions: 30 µM; also: in the data most compounds retested in dose-response had high values
T4 sequence (whole entry): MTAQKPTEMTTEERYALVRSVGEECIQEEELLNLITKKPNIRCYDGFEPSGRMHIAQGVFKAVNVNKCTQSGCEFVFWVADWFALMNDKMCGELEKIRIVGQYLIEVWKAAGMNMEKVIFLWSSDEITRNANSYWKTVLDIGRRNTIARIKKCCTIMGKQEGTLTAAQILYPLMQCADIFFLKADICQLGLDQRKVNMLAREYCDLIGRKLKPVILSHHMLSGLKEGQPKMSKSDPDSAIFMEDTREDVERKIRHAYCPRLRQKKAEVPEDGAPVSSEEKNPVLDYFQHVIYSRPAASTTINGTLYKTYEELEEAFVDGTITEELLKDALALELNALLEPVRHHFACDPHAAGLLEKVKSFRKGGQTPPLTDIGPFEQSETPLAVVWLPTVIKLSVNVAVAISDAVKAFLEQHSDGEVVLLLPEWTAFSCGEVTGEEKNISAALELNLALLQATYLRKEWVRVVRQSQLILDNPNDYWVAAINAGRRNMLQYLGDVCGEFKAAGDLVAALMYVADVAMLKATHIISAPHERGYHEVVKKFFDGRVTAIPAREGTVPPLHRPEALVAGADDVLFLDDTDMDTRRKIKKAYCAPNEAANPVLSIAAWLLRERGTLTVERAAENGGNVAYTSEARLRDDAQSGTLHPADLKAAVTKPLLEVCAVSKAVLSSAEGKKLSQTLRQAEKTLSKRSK

[9] = target: T4, Tyrosyl-tRNA synthetase, putative (Trypanosoma cruzi (strain CL Brener)); experiment: Trypanosoma cruzi tyrosyl tRNA synthetase (TcYRS) SOP; assay type: functional; conditions: 30 µM
[10] = target: Chromo domain-containing protein 1 (Saccharomyces cerevisiae (strain ATCC 204508 / S288c) (Baker's yeast)) (UniProt P32657); experiment: ScCHD-1 Enzyme Inhibition Assay; assay type: functional; conditions: 30 µM; also: in the data most compounds retested in dose-response had high values
Chromo domain-containing protein 1 (Saccharomyces cerevisiae (strain ATCC 204508 / S288c) (Baker's yeast)), sequence (P32657 whole entry, the tested form may be a part): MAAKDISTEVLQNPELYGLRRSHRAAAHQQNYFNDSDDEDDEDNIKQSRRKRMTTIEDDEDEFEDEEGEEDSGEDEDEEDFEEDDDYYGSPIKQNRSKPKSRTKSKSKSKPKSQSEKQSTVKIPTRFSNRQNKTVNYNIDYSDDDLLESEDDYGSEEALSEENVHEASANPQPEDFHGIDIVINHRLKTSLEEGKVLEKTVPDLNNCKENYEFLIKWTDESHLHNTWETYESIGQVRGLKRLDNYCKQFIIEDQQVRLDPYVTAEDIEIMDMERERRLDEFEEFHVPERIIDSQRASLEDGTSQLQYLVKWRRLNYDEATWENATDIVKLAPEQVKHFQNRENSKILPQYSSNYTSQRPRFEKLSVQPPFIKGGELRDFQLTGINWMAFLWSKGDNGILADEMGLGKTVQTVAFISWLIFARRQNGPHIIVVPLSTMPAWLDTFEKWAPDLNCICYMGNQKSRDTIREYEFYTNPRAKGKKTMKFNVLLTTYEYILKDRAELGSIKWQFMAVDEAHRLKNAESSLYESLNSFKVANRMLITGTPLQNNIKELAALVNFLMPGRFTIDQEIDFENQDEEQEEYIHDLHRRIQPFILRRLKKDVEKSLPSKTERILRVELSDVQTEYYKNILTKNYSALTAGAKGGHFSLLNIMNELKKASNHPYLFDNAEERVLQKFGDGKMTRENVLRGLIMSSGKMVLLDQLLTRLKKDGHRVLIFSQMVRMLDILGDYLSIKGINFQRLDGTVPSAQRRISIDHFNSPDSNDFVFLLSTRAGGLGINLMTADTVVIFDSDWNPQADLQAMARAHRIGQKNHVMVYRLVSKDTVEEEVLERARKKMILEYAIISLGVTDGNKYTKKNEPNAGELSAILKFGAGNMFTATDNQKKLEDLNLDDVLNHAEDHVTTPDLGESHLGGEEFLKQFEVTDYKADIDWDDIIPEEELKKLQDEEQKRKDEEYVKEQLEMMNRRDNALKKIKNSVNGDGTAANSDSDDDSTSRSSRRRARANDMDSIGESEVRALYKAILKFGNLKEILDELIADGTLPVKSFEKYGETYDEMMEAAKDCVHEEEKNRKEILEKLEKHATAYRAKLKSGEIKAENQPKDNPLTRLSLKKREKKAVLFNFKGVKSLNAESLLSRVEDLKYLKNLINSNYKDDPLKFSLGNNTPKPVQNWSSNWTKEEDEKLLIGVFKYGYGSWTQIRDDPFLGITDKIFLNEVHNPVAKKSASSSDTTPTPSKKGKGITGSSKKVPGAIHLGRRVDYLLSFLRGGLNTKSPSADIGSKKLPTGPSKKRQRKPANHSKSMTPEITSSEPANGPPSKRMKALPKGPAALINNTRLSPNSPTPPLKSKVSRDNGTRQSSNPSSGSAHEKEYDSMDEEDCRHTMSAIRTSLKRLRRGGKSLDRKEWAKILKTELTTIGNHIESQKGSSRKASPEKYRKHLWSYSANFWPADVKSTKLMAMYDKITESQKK

Sialic acid-binding Ig-like lectin 9 (Homo sapiens), sequence (Q9Y336 whole entry): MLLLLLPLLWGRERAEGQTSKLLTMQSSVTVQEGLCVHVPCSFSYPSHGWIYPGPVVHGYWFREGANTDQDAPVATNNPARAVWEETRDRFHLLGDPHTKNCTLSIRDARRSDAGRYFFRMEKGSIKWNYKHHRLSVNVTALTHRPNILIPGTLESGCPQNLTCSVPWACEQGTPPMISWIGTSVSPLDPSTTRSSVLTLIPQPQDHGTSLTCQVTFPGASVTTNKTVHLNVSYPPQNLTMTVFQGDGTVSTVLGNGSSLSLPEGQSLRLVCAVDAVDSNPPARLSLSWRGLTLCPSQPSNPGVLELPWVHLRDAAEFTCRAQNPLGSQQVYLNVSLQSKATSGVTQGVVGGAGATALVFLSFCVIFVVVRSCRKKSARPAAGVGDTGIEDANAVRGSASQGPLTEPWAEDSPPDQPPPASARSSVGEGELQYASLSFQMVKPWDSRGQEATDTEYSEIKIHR
Protein translocase subunit SecA (Escherichia coli (strain K12)), sequence (P10408 whole entry): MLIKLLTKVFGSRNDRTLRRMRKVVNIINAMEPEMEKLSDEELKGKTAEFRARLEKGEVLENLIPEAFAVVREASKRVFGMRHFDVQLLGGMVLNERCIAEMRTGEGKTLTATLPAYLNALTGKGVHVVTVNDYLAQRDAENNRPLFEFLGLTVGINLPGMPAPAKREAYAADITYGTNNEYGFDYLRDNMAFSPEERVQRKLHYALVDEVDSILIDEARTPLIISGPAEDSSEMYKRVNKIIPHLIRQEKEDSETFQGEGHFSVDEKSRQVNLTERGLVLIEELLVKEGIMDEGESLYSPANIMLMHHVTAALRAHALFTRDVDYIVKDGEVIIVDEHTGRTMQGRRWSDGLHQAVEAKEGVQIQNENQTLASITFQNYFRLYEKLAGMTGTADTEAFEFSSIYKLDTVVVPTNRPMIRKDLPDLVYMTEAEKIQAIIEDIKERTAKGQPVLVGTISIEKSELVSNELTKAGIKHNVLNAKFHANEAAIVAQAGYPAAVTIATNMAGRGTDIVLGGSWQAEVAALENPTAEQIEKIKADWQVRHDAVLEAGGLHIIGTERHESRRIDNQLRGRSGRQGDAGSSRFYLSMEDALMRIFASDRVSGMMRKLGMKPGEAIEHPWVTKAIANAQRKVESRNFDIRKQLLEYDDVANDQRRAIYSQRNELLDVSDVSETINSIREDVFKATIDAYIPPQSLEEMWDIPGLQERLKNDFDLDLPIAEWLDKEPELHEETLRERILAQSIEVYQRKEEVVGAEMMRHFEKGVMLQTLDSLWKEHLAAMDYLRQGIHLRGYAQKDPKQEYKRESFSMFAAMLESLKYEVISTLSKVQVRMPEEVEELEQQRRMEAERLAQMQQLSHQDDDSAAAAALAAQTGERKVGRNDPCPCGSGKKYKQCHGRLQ

| SMILES | Percent Effect [1] [%] | Percent Effect [2] [%] | Percent Effect [3] [%] | Percent Effect [4] [%] | Percent Effect [5] [%] | Percent Effect [6] [%] | Percent Effect [7] [%] | Percent Effect [8] [%] | Percent Effect [9] [%] | Percent Effect [10] [%] |
| --- | --- | --- | --- | --- | --- | --- | --- | --- | --- | --- |
| CNc1cccc(C2CCCN(C(C)=O)C2)n1 (stereo not given) | 1.36 | 6.67 | -7.25 | -6.71 | 3.98 | 14.1 | 17.4 | 1.06 | 5 | -14.4 |
| CS(=O)(=O)N1CCC2(CC1)CC(CC(=O)N1CCCC1)c1ccccc12 (stereo not given) | -6.42 | 6.49 | 10.4 | -2.43 | -5.67 | 2.21 | -5.9 | 1.58 | -7.69 | 2.73 |
| O=S(=O)(N1CCCC1)N1CCCCC1CCc1ccccc1 (stereo not given) | -6.97 | 0 | -0.69 | -3.59 | -1.05 | 13 | 25.4 | -3.72 | -4.88 | -0.676 |
| CCc1nc(C2CCCN2C(=O)c2nccnc2N)no1 (stereo not given) | -2.75 | -5.13 | -2.27 | 8.92 | 0.82 | -4.69 | -2.29 | -2.39 | 6.02 | -1.91 |
| Cc1cccc(N2CC[C@@H]3CN(Cc4csc(C)n4)CCO[C@@H]3C2)n1 | -6.02 | -14.3 | -1.28 | 6.52 | -6.88 | 7.15 | -15.6 | 1.58 | -5.13 | -0.609 |
| CC(C)(O)CN1CCN(C(=O)c2cc(Cl)cc3cccnc23)CC1 | -3.15 | -5.13 | 5.39 | 2.54 | 6.15 | 9.13 | -3.27 | 2.39 | 1.21 | -5.6 |
| CN(Cc1cn2ccccc2n1)C1CCCN(c2cccnn2)C1 (stereo not given) | -0.768 | 26 | -7.59 | 0.187 | -4.71 | 15.1 | -3.7 | 7.84 | 18.8 | -9.66 |
| Cc1ccc(C(=O)N2CCC3(CC2)CCN(CCN(C)C)C3=O)cn1 | -3.6 | 6.49 | -4.15 | -1.31 | -0.457 | 6.44 | 11.3 | 7.73 | 7.5 | -6.63 |
| CCc1noc(C(C)N2CCOCC2)n1 (stereo not given) | -7.21 | 10.7 | 7.7 | 0.602 | 0.887 | 5.85 | 5.17 | 6.84 | 5.13 | -8.94 |
| Cc1nccn1-c1cccc(C2CCCN2S(=O)(=O)N(C)C)n1 (stereo not given) | -4.04 | 14.7 | 13.1 | 1.77 | -0.443 | 8.05 | 21 | 5.29 | 15 | -24.5 |
| CO[C@@H]1CC[C@@H](N(C)C(=O)COc2ccc(F)cc2)[C@H]1O | -0.0302 | 9.33 | 5.58 | -6.31 | 5.31 | 10.8 | 9.43 | 1.06 | 7.5 | -24 |
| CN(C(=O)Cc1c[nH]c2ccccc12)C1CCN(c2ccccn2)CC1 | -4.77 | 2.67 | -1.22 | -3.81 | 1.77 | 4.16 | 31.5 | 3.68 | 0 | -14.4 |
